Compound activity (PubChem)
CSC inhib – cancer stem cell inhibition; cancer stem cell-like cells viability, luminescence; inhibition, % at 7.5 µM; hit rate 1.1% among 300,000; AID 2717; in the data active means inhibition above about 75%; inconclusive means no clear call, values can overlap the other calls; tested in HMLE shEcad cells
aSyn UTR inh – MLPCN primary screen, SNCA 5' untranslated region; alpha-synuclein 5'UTR reporter, inhibitor activity; inhibition, % (tested at 7.5 µM); hit rate 0.82% among 300,000; AID 1813; in the data active means inhibition above about 60%; inconclusive means no clear call, values can overlap the other calls;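 further: H4 neuroglioblastoma cells stably carrying SNCA 5'UTR luciferase fusion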
Gli-Sufu block – blocks Gli-Sufu signaling in a luciferase reporter; Sufu-KO-LIGHT fibroblasts, Gli luciferase reporter luminescence; inhibition, % at 5 µM; hit rate 0.74% among 340,000; AID 588413;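 active means inhibition above about 55%, limit read from the data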
697 NFkB inh – lowers PMA/ionomycin-induced NF-kB signal in 697 B cells. 697 B-cell NF-kB luciferase reporter, 16 h. inhibition, % at 4 µM. hit rate 0.33% among 330,000. AID 435022; in the data active means inhibition above about 35%
Mdm2 MdmX PPI – human Mdm2/MdmX binding inhibition | O15151+Q00987 | hit rate 3% among 330,000 | SaOS-2 split-luciferase Mdm2/MdmX complementation, luminescence | inhibition, % at 8 µM;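 active means inhibition of at least 50% at 8 µM in the primary screen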
Jurkat NFkB inh – inhibitors of the PMA/ionomycin-induced NF-kB reporter in Jurkat cells; PMA/ionomycin-induced NF-kB luciferase reporter, luminescence; inhibition, % at 4 µM; hit rate 0.53% among 330,000; AID 435003; in the data active means inhibition above about 50%
Mdm2-MdmX conf – human Mdm2/MdmX binding inhibition, confirmed; shares compounds with Mdm2 MdmX PPI; luminescent assay; inhibition, % at 8 µM; hit rate 55% among 10,000; in the data active means inhibition above about 40%
Full FLuc ctr – counter-screen for Mdm2/MdmX inhibitors: full-length luciferase | shares compounds with Mdm2 MdmX PPI | SaOS-2 full-length luciferase counterscreen, luminescence | inhibition, % at 8 µM | hit rate 77% among 6,200 | AID 504607;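 active means mean inhibition at 8 µM reaching about 37%, which flags the compound as non-specific, limit read from the data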;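 further: p53-null SaOS-2 cells with luciferase driven by a doxycycline-inducible promoter; compound on cells about two nights before reading with doxycycline added after day one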
Numbers stand for hits; . = inactive; ? = inconclusive; / = no result given. Sampled rows, rich in hits. Any-hit rate of the full collection: about 4.5%.

SMILES	CSC inhib	aSyn UTR inh	Gli-Sufu block	697 NFkB inh	Mdm2 MdmX PPI	Jurkat NFkB inh	Mdm2-MdmX conf	Full FLuc ctr
Cc1nn2c(N3CCN(C)CC3)cc(C(C)(C)C)nc2c1-c1ccccc1	.	.	.	.	58	.	41	76
Cc1cccc(NC(=O)CSc2nc3[nH]ncc3c(=O)n2-c2ccccc2)c1	.	.	/	.	.	.	/	/
O=C(N/N=C/c1cc([N+](=O)[O-])ccc1O)c1cccc(NC(=O)c2cccc(Cl)c2)c1	.	?	.	.	51.1	.	50.1	41.1
Cc1cccc(NC(=O)c2nc[nH]c2C(=O)N[C@H](C)c2ccccc2)c1	?	/	.	.	56.7	.	.	49.6
O=C1CCCc2c1cc(C(=O)Nc1ccc(Br)cn1)c(=O)n2-c1ccccc1	.	.	.	.	56.6	.	.	/
Cn1c(NCC(O)c2ccccc2)nc2c1c(=O)n(Cc1ccc(Cl)cc1)c(=O)n2C (stereo not drawn)	.	.	.	.	.	.	/	/
Cc1ccccc1N(C(=O)c1snc(C(N)=O)c1N)C(C(=O)NCc1ccccc1)c1ccc(O)cc1 (stereo not drawn)	.	.	.	.	.	.	/	/
O=C(Nc1nc(-c2ccc(S(=O)(=O)N3CCOCC3)cc2)cs1)c1ccccc1	.	.	.	.	.	.	/	/
CN1CCCC(CC2c3ccccc3Sc3ccccc32)C1 (stereo not drawn)	.	/	.	.	59	.	.	65
COc1ccc(C(CC(=O)NC(C)c2ccc(-c3ccccc3)cc2)NC(C)=O)cc1 (stereo not drawn)	.	.	.	.	.	.	/	/
COc1ccc(C2c3ccc(O)cc3Oc3ncn(Cc4ccccc4)c(=N)c32)cc1OC (stereo not drawn)	.	.	.	.	.	.	/	/
O=C(Nc1ncc(Cc2cc(Cl)ccc2Cl)s1)c1ccc([N+](=O)[O-])cc1	.	.	.	.	59	.	.	/
Cc1ccc(CSC(Nc2ccc(F)cc2)=C(C#N)C#N)cc1	.	.	.	.	91	.	92	.
CC(C)C[C@@]12C(=O)N(c3cccc(F)c3)C(=O)N1[C@H](c1ccc(Br)cc1)[C@@H]1C(=O)N(C(C)(C)C)C(=O)[C@@H]12	.	.	.	.	.	.	/	/
CCC(C)(C)C1CCC2(CC1)NC(=O)N(CC(=O)N(C)Cc1ccc3c(c1)OCCO3)C2=O (stereo not drawn)	.	/	.	.	.	.	/	/
N#CC(C#N)=c1ccc2c(c1)N1C(c3ccccc3)=CC(c3ccccc3)C3CCCCC31N=2 (stereo not drawn)	.	.	.	.	61	.	.	/
COc1cccc(-c2nnc3n2N=C(c2cc(OC)ccc2OC)CS3)c1	.	.	.	.	.	.	/	/
COc1ccc(-c2csc3nc(C)n(-n4cccc4)c(=O)c23)cc1OC	.	.	.	.	.	.	/	/
Cn1nc(-c2ccc(N3CCOCC3)c(NS(=O)(=O)c3ccc(Cl)cc3)c2)c2ccccc2c1=O	.	/	.	.	67	.	.	38
O=C(Nc1ccc2c(c1)CCCN2C(=O)c1ccco1)c1cc([N+](=O)[O-])ccc1Cl	.	.	.	.	82	.	82	68
Cc1[nH]c2ccccc2c1C(O)CN1CCN(c2cccc(C(F)(F)F)c2)CC1 (stereo not drawn)	.	.	.	.	59	.	.	/
Cc1csc(=N)n1CC(=O)N1CCc2ccccc21	.	.	.	.	.	.	/	/
CSc1nnc(SCC#N)s1	.	.	.	.	.	.	/	/
COc1cccc(O)c1CN1CCC(C(=O)Nc2ccc(-c3cccc(C)c3)cc2)CC1	101	.	.	.	81	.	40	90
O=C1/C(=C\c2ccco2)SC(=S)N1Cc1ccccc1	.	.	.	.	.	.	/	/
SMILES	CSC inhib	aSyn UTR inh	Gli-Sufu block	697 NFkB inh	Mdm2 MdmX PPI	Jurkat NFkB inh	Mdm2-MdmX conf	Full FLuc ctr
CCCn1c(N)c(C(=O)CSc2nc3ccccc3c(=O)n2Cc2ccccc2)c(=O)[nH]c1=O	.	.	.	.	.	.	/	/
O=C(CNC(=O)c1ccc2c(c1)OCO2)N/N=C/c1cc(Br)ccc1O	/	.	.	.	51.6	.	58.5	47.0
CCc1nn(CC(=O)N2CCCCCC2)c(=O)c2cc3ccccc3n12	.	.	.	.	.	.	/	/
COc1ccc(-c2sc3cc(OC)c(OC)cc3c2C#CCO)cc1	/	/	.	.	.	.	/	/
Cc1ccc2c(c1)COc1c3ccc(C(=O)NCC4CC4)cc3nn1-2	.	.	.	.	.	.	/	/
CCc1cc2c(nc1CC)CCN(CC/C(C)=N/OC[C@H]1O[C@H](c3ccccc3)C=C[C@@H]1Oc1ccc(OC)cc1)C2	/	.	/	.	54	.	41	65
Cc1cc(C(=O)N/N=C/c2cccs2)n[nH]1	.	.	.	.	.	.	/	/
CC(Oc1ccc2ccc(=O)oc2c1)C(=O)c1ccccc1 (stereo not drawn)	.	.	.	.	.	.	/	/
COc1ccc(NS(=O)(=O)c2cc(C)ccc2NC(=O)c2cc(C)oc2C)cc1	.	103	.	.	64	.	58	126
COc1ccc(C2/C=C\CN(C(=O)Nc3ccccc3)CC(=O)N2Cc2ccc(F)cc2)cc1 (stereo not drawn)	.	.	.	.	.	.	/	/
CC(=O)N1CCN(c2ccc(S(C)(=O)=O)cc2[N+](=O)[O-])CC1	.	.	.	.	.	.	/	/
CCCCc1ccc(NC(=O)c2ccc(NS(C)(=O)=O)cc2)cc1	.	.	.	.	.	.	/	/
CN(C)c1ccc(/C=C2/SC(=O)N(CCN=C3NS(=O)(=O)c4ccccc43)C2=O)cc1	.	.	.	.	60	.	.	/
COC(=O)c1sc2nc(C)cc(C)c2c1N	.	.	.	.	.	.	/	/
COc1ccccc1CNC(=O)c1nn(-c2ccc(C)cc2)c(=O)c2c1c1ccccc1n2C	.	.	.	.	79	.	.	/
COc1ccc(NC(=O)CSc2ccc3nnc(-c4ccccn4)n3n2)cc1OC	.	.	.	.	.	.	/	/
COc1ccc(S(=O)(=O)N2CCCCCC2)cc1C(=O)N(C)Cc1ccc(C(C)(C)C)cc1	.	.	.	.	53	.	.	/
Brc1ccccc1-c1nnc2sc(-c3ccc4c(c3)OCCO4)nn12	.	.	.	.	51	.	62	61
CN=c1scc(C)n1/N=C/c1ccc(O)cc1	.	/	.	.	.	.	/	/
COC(=O)C(NC(=O)c1ccccc1C(=O)O)c1ccc2ccccc2c1 (stereo not drawn)	.	.	.	.	.	.	/	/
Nc1nc(N)c2c(ccc3nccc32)[nH]1	.	.	.	.	51	.	.	/
CC(C)(C)n1nnnc1C(c1ccc(C(F)(F)F)cc1)N(Cc1ccc(F)cc1)Cc1ccco1 (stereo not drawn)	.	.	.	.	90	.	.	/
O=C(N/N=C/c1cc([N+](=O)[O-])ccc1O)c1ccc(COc2ccc3c(c2)CCC3)o1	101.3	86.5	.	.	94.1	.	72.0	50.9
Cn1nc([N+](=O)[O-])nc1S(C)(=O)=O	/	.	.	.	.	.	/	/
NS(=O)(=O)c1ccc(CCNc2nc3c(-c4cccc(F)c4)nnn3c3ccccc23)cc1	.	.	.	.	67	.	.	/
